JMJD2E inh – blocks human JMJD2E demethylase activity | B2RXH2 | JMJD2E catalytic domain, FDH-coupled NADH fluorescence (FDH is formaldehyde dehydrogenase) | Potency, µM (series often up to 57.1 µM), most hits filed as inhibitors | 1.6% of 230,000 active | AID 2147; active means well fitted inhibition curve with a large enough effect, not every such curve was filed as active; inconclusive means small, poorly fitted or top-dose-only effect, or another doubt; inactive means no such curve, though single readings can be large or run the other way; further: nearly all actives have a fitted effect of over 50% in size
NPSR antagonist – antagonists of human neuropeptide S receptor cAMP signaling. Q6W5P4. CHO-NPSR cells, cAMP TR-FRET, antagonist mode. Potency, µM (highest dose often 38.3 µM), hits mostly inhibitors. 1% of 220,000 active. AID 1461; further: nearly all actives have a fitted effect of over 50% in size
ALDH1A1 inh – ALDH1A1 (human) enzyme inhibition; Purified ALDH1A1, NADH fluorescence, propionaldehyde substrate; Potency, µM (titrated, usually from 75.3 µM), usual class: inhibitors; 7.3% of 220,000 active; P00352; active means well fitted inhibition curve with a large enough effect, not every such curve was filed as active; inconclusive means small, poorly fitted or top-dose-only effect, or another doubt; inactive means no such curve, though single readings can be large or run the other way
Target sequence (P00352 whole entry, looked up): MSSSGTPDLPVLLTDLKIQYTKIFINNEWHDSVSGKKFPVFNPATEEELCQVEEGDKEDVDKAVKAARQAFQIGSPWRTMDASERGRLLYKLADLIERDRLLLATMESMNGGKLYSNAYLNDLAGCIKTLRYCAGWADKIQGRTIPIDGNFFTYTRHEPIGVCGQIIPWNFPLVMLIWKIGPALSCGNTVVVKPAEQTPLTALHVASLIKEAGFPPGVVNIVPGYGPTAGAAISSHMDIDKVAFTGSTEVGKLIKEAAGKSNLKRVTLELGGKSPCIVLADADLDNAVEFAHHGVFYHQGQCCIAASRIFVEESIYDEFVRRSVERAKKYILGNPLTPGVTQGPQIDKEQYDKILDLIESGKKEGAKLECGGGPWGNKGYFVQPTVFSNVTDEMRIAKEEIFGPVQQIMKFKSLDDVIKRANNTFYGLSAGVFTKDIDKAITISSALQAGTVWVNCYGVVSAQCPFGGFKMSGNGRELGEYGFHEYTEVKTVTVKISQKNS
GoLoco inh red – blocks human Gai1 binding to RGS12 GoLoco peptide, red readout; P63096; Gai1:RGS12 GoLoco peptide FP, rhodamine, 10 min; Potency, µM (top dose mostly 61.6 µM), hits mostly inhibitors; 0.44% of 230,000 active; active means well fitted inhibition curve with a large enough effect, not every such curve was filed as active; inactive means no such curve, though single readings can be large or run the other way; further: nearly all actives have a fitted effect of over 30% in size
Coupling enz – inhibits coupling enzyme system, counter-screen for aldolase hits. coupling enzyme system counterscreen, AmpLite Red fluorescence. activity change, negative = inhibition, % at 58.2 µM, hits read low. 0.67% of 290,000 active. AID 2472; in the data active means activity change below about -30%
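Coupling enzymes only (glyceraldehyde-3-phosphate) + compound, at 57.5 uM final, 10 min RT; add substrate/coupling/AmpLite Red mix, 20 min RT; fluorescence ex 525/em 598 nm. Actives flag coupling-system interference.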
Sfp PPTase inh – Sfp phosphopantetheinyl transferase inhibition. Q9F4F7. Biochemical Sfp PPTase activity, qHTS. Potency, µM, usual class: inhibitors. 3.5% of 310,000 active. AID 1490;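 further: the enzyme is Sfp with the accession as filed and its product quenches rhodamine fluorescence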
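Compounds were incubated with enzyme (final 15 nM) for 15 min at room temperature before substrate addition started the reaction. Fluorescence at 525 nm excitation, 598 nm emission was recorded immediately and after 30 minutes.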
Hits are given with their value; [ ] = another dose, or the depositor's remark. In the library only some 8.5% were active in any assay of this set; here they are far more common. Unless noted, the call rests on the fitted dose curve; in most records, active means well fitted curve in the direction sought with a large enough effect; inconclusive means small, poorly fitted or top-dose-only effect, or another doubt; inactive means no such curve, though single readings can be large; an effect the other way counts as inactive or inconclusive.

Results for CC1C/C(=C/c2ccco2)C(=O)/C(=C/c2ccco2)C1 (configuration not stated) ?
JMJD2E inh: inactive; NPSR antagonist: inactive; ALDH1A1 inh: 14µM; GoLoco inh red: inactive; Coupling enz: inactive; Sfp PPTase inh: inconclusive

Results for O=C(COC(=O)c1ccc2c(c1)OCCO2)Nc1cccc(S(=O)(=O)N2CCOCC2)c1 ?
JMJD2E inh: inactive; NPSR antagonist: inactive; ALDH1A1 inh: inactive; GoLoco inh red: inactive; Coupling enz: inactive; Sfp PPTase inh: inactive

Results for CCOC(=O)C1=C(N)n2c(s/c(=C/c3ccco3)c2=O)=C(C(=O)OC)C1c1ccco1 (configuration not stated) ?
JMJD2E inh: inconclusive; NPSR antagonist: inactive; ALDH1A1 inh: inconclusive; GoLoco inh red: inactive; Coupling enz: inactive; Sfp PPTase inh: 16µM

How did COc1ccc(NC=O)c(C(=O)CCNC(C)=O)c1 do in these assays?
Coupling enz: inactive; Sfp PPTase inh: inactive

How did CCOC(=O)c1c(-n2cnnn2)sc2c1CCCC2 do in these assays?
JMJD2E inh: inconclusive; NPSR antagonist: inactive[7.67 µM]; GoLoco inh red: inactive; Coupling enz: inactive; Sfp PPTase inh: inactive

What do the screens show for `O=C(CN1CCN(c2ccccn2)CC1)Nc1nc2ccccc2s1`?
Coupling enz: inactive; Sfp PPTase inh: inactive

Results for CC(C)(C)c1cc(CCC(=O)NNC(=S)NC(=O)c2ccccc2)cc(C(C)(C)C)c1O ?
JMJD2E inh: inactive; NPSR antagonist: inactive; ALDH1A1 inh: inconclusive; GoLoco inh red: inactive; Coupling enz: inactive; Sfp PPTase inh: 56µM

What do the screens show for `O=C1C2C3C=CC(C4CC34)C2C(=O)N1Cc1ccco1` (configuration not stated)?
JMJD2E inh: inactive; NPSR antagonist: inactive; ALDH1A1 inh: 22µM; GoLoco inh red: inactive; Coupling enz: inactive; Sfp PPTase inh: inconclusive

Results for COCCOC(=O)C1=C(C)OC(N)=C(C#N)C1c1cc2cccc(C)c2nc1Cl (configuration not stated) ?
JMJD2E inh: inactive; NPSR antagonist: inactive; ALDH1A1 inh: inconclusive; GoLoco inh red: inactive; Coupling enz: inactive; Sfp PPTase inh: inconclusive

How did O=C(NCc1ccc2c(c1)OCO2)c1cc(-c2ccccn2)nc2ccccc12 do in these assays?
JMJD2E inh: inactive; NPSR antagonist: inactive; ALDH1A1 inh: 1.3µM; GoLoco inh red: inactive; Coupling enz: inactive; Sfp PPTase inh: inactive

What do the screens show for `COC(=O)c1c(NC(=O)CN2CCC3(O)CCCCC3C2c2ccc(OC)cc2OC)sc(C)c1C` (configuration not stated)?
JMJD2E inh: inactive; NPSR antagonist: inactive; ALDH1A1 inh: 2.5µM; GoLoco inh red: inactive; Coupling enz: inactive; Sfp PPTase inh: 20µM

Results for CC(C)CNC(=O)[C@H]1N2C(=O)c3ccccc3C2SC1(C)C (some centres not stated) ?
Coupling enz: inactive; Sfp PPTase inh: inactive

What do the screens show for `Clc1ccc(N/N=C/c2cccnc2)cc1`?
JMJD2E inh: inactive; NPSR antagonist: inactive; ALDH1A1 inh: 25µM; GoLoco inh red: inactive; Coupling enz: inactive; Sfp PPTase inh: inactive

How did CC1Sc2ccc(S(=O)(=O)N3CCC(C(=O)NCc4ccccc4)CC3)cc2NC1=O (configuration not stated) do in these assays?
Sfp PPTase inh: inactive

Results for O=[N+]([O-])c1ccc(Nc2nc(NC3CCCCC3)nc(N3CCCC3)n2)cc1 ?
JMJD2E inh: inactive; NPSR antagonist: inactive; ALDH1A1 inh: 13µM; GoLoco inh red: inactive; Coupling enz: inactive; Sfp PPTase inh: inactive

How did O=C(C1=NN(c2ccccc2)C(=O)CC1)N1CCc2ccccc2C1 do in these assays?
Coupling enz: inactive; Sfp PPTase inh: inactive

Results for NSc1nc(N)c2nc(-c3ccccc3)c(-c3ccccc3)nc2n1 ?
JMJD2E inh: inconclusive; NPSR antagonist: inactive; ALDH1A1 inh: 14µM; GoLoco inh red: inactive; Coupling enz: inactive; Sfp PPTase inh: inactive

What do the screens show for `CC(C)COc1cccc(C(=O)NC(=S)NCc2cccnc2)c1`?
JMJD2E inh: inactive; NPSR antagonist: inactive; ALDH1A1 inh: inconclusive; Coupling enz: inactive; Sfp PPTase inh: inactive

What do the screens show for `O=C(NCCCCNC(=O)C(F)(F)F)C(F)(F)F`?
JMJD2E inh: inactive; NPSR antagonist: inactive; ALDH1A1 inh: inconclusive; GoLoco inh red: inactive; Coupling enz: inactive; Sfp PPTase inh: inactive

Results for CNc1c(NS(=O)(=O)c2cc(OC)ccc2OC)c(=O)oc2ccccc12 ?
Coupling enz: inactive; Sfp PPTase inh: inactive

What do the screens show for `CC1(C)CC(=O)C2=C(C1)OC(N)=C(C#N)C2c1ccc(OC(=O)N2CCOCC2)cc1` (configuration not stated)?
JMJD2E inh: inactive; NPSR antagonist: inactive; ALDH1A1 inh: 3.16µM; GoLoco inh red: inactive; Coupling enz: inactive; Sfp PPTase inh: inactive

How did CCCCc1ccc(NC(=S)NCc2cccc(OC)c2)cc1 do in these assays?
JMJD2E inh: inactive; NPSR antagonist: inactive; ALDH1A1 inh: inconclusive; GoLoco inh red: inactive; Coupling enz: inactive; Sfp PPTase inh: inactive

How did O=[N+]([O-])c1ccc(N/N=C2/CCCCC2c2ccccn2)cc1 (configuration not stated) do in these assays?
JMJD2E inh: inactive; NPSR antagonist: inactive; ALDH1A1 inh: 0.045µM; GoLoco inh red: inactive; Coupling enz: inactive; Sfp PPTase inh: inactive

Results for COc1cc(-c2nc(CN(C)Cc3nnc(C)o3)c(C)o2)ccc1F ?
JMJD2E inh: inactive; NPSR antagonist: inactive; ALDH1A1 inh: inactive; GoLoco inh red: inactive; Coupling enz: inactive; Sfp PPTase inh: inactive

How did Nc1nnc(Cc2ccccc2)s1 do in these assays?
JMJD2E inh: inactive; NPSR antagonist: inactive; ALDH1A1 inh: 11µM; GoLoco inh red: inactive; Coupling enz: inactive; Sfp PPTase inh: inactive

How did C/C(=N\Nc1ncc(Cl)cc1Cl)c1ccc(N2CCOCC2)cc1 do in these assays?
JMJD2E inh: inactive; NPSR antagonist: inactive; ALDH1A1 inh: inactive; GoLoco inh red: inactive; Coupling enz: inactive; Sfp PPTase inh: 25µM

How did CN(C)S(=O)(=O)c1cc(NC(=O)CN2CCN(c3ccccc3F)CC2)ccc1Cl do in these assays?
JMJD2E inh: inactive; NPSR antagonist: inactive; ALDH1A1 inh: inconclusive; GoLoco inh red: inactive; Coupling enz: inactive; Sfp PPTase inh: inactive

How did O=C(O)c1cccc(CN2C(=O)c3ccccc3C2=O)c1 do in these assays?
Coupling enz: inactive; Sfp PPTase inh: inactive

What do the screens show for `CCC(C)NC(C(=O)Nc1ccc(Cl)c([N+](=O)[O-])c1)c1ccccc1` (configuration not stated)?
JMJD2E inh: inactive; NPSR antagonist: inactive; ALDH1A1 inh: inconclusive; GoLoco inh red: inactive; Coupling enz: inactive; Sfp PPTase inh: inactive

How did O=C(OC1CCOC1=O)c1cccc(S(=O)(=O)N2CCc3ccccc3C2)c1 (configuration not stated) do in these assays?
JMJD2E inh: inactive; NPSR antagonist: inactive; ALDH1A1 inh: 13µM; GoLoco inh red: inactive; Coupling enz: inactive; Sfp PPTase inh: inactive

How did CCOc1cccc(/C=C/c2ccc3cccc(O)c3n2)c1O do in these assays?
Coupling enz: inactive; Sfp PPTase inh: 79.4µM
